Measured values as given in the supplement of paper PMC6555819.

Key:
Experiment in all cases: PBM binding z-score (relative to random genomic background probes); higher = stronger binding; sequences stand for … in GC…GCGATTGACAGCGTAGAATGAAGG
[1] = test system: RARb homodimer (NR concentration 270 nM)
How it was run: (§1)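 Antibodies against each partner of ligand-free nuclear receptor dimers (one per run) detected binding on custom Agilent 4×180K protein-binding microarrays after 1 h incubation. The double-stranded probes had 34-nt variable regions carrying direct-repeat seeds, single-nucleotide variants, half-site ablations and random human genomic background sequences. Binding z-scores, from regression-normalized fluorescence, use the random background probes as reference.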

[2] = test system: RARg:RXRa (NR concentration 270 nM, RXRa partner concentration 90 nM)
How it was run: as §1

[3] = test system: RARg homodimer (NR concentration 270 nM)
How it was run: as §1

[4] = test system: RXRa DBDmut IVT, anti-RXR (DBD mutation: RXRa K156A/R161A, NR concentration 90 nM)
How it was run: as §1

[5] = test system: RXRa homodimer (NR concentration 180 nM)
How it was run: as §1

[6] = test system: THRa:RXRa (NR concentration 90 nM, RXRa partner concentration 90 nM)
How it was run: as §1

[7] = test system: THRa homodimer (NR concentration 90 nM)
How it was run: as §1

[8] = test system: VDR homodimer (NR concentration 270 nM)
How it was run: as §1

Sequence | PBM binding z-score [1] | PBM binding z-score [2] | PBM binding z-score [3] | PBM binding z-score [4] | PBM binding z-score [5] | PBM binding z-score [6] | PBM binding z-score [7] | PBM binding z-score [8]
TCATATAGGTAAATGCTAGGTCAAAGTCCGATCT | 2.75 | 2.52 | 1.58 | 1.72 | 2 | 2.96 | 1.76 | 1.35
CGGCAAAGTTCAACTAAGGTAACGTAAAGCACGC | 4 | 5.78 | 6.69 | 4.36 | 5.14 | 5.16 | 1.33 | 3.51
ACAGACAGGTGATGAAGGTAACTCTGGCTATCAT | -0.162 | 0.325 | 0.249 | -0.432 | 0.387 | 0.0574 | -0.327 | -0.648
TCTGCTCGGTCAACGATGGTCAGCTAATCTGCTA | 1.65 | 1.41 | 2.83 | 0.129 | 0.25 | 0.269 | -0.89 | -0.978
TCATATAGGTACACAGGTGAAAGTCCGTAAGTTA | 1.25 | 0.77 | 0.513 | 2.06 | 1.27 | 0.937 | 0.627 | 1.07
CCTACTGGGCCAAGGGCATTGATCAGTCAAAGCA | 0.581 | 0.0127 | 0.289 | -1.17 | -0.4 | 0.178 | -0.634 | -0.245
GCTAGCAGGCCATTTGGGTAACTCAATGACGGGC | -0.555 | -0.388 | -0.283 | -0.499 | -0.0687 | -0.0773 | -0.78 | -0.461
